In PubChem BioAssay (Tox21):
Records with an inconclusive call do not appear. The source made the active and inactive calls. Unless noted, calls follow the shape of the full dose curve.

What was measured:
[1] = Nuclear factor erythroid 2-related factor 2/antioxidant responsive element (Nrf2/ARE) small molecule agonists: qHTS cell viability counter screen in human keratinocytes (AID 1919968; active = well fitted curve in the direction sought with a large enough effect in the repeat runs; an effect the other way counts as inactive or inconclusive; also: nearly all actives have a fitted effect of over 55% in size)
Method in brief: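 Viability counter-screen: KeratinoSens reporter cells, DMSO-delivered compounds, 23 h at 37 C, CellTiter-Fluor fluorescence.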

[2] = biological target: Gonadotropin-releasing hormone receptor (Homo sapiens) (UniProt P30968); test: Human gonadotropin-releasing hormone receptor (GnRHR) small molecule agonists, calcium flux assay in GnRHR-HEK293 cells (AID 1920063); also: nearly all actives have a fitted effect of over 35% in size
Sequence of Gonadotropin-releasing hormone receptor (Homo sapiens) (P30968 whole entry, looked up): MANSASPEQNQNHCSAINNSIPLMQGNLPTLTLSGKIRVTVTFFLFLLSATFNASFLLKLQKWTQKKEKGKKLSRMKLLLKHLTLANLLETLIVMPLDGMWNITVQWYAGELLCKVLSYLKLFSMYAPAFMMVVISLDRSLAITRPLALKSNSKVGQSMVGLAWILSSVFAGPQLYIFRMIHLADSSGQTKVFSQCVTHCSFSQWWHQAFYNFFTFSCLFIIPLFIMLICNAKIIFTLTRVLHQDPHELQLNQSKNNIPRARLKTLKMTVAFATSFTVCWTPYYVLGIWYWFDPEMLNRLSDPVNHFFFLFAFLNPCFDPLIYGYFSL
Method in brief: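 Tox21-format agonist screen using human GnRHR-expressing HEK293 cells and a fluorescent calcium dye; kinetic 3-min fluorescence reading after compound addition, 15-point concentration series run in triplicate.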

[3] = biological target: KiSS-1 receptor (Homo sapiens) (UniProt Q969F8); test: Human kisspeptin (KISS1R) small molecule agonists, calcium flux assay in KISS1R-HEK293 cells (AID 1920064; active = well fitted curve in the direction sought with a large enough effect in the repeat runs; an effect the other way counts as inactive or inconclusive)
Sequence of KiSS-1 receptor (Homo sapiens) (Q969F8 whole entry, looked up): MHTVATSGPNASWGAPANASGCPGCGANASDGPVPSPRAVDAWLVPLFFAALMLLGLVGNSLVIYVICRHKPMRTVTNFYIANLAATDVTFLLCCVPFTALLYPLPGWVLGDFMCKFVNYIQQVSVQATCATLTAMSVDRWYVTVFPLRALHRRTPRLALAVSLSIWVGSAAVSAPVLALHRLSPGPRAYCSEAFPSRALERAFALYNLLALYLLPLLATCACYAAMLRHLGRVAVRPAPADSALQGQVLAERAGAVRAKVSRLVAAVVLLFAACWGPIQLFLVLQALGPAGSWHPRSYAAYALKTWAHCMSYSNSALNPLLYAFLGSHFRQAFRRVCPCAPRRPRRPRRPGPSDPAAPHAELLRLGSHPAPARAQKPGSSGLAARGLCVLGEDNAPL
Method in brief: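 Intracellular calcium mobilization in KISS1R-HEK293 cells was recorded by fluorescence (Ex/Em 480/540) for 3 min following compound addition to cells pre-loaded 1 h with calcium dye.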

[4] = G protein-coupled receptor (GPCR) small molecule agonists, calcium flux assay: HEK293 wild type cell line counter screen (AID 1920065)
Method in brief: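 In this agonist-mode screen, ATP is the positive control and DMSO the vehicle. Cells grow 18 h before a 1 h dye incubation at 37 C; signal is taken at Ex/Em 480/540 over 3 min.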

[5] = p53 small molecule agonists, cell-based qHTS assay with human liver microsomes (AID 1963577);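 also: p53 response element beta-lactamase reporter cells with liver microsomes plus NADPH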
Method in brief: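 p53RE-bla cells; 5 h settle, 37 C/5% CO2; cpd + HLM 0.5 mg/mL + NADPH 0.5 mg/mL (final); 16 h 37 C; LiveBLAzer 2 h RT dark; fluorescence readout.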

[6] = p53 small molecule agonists, cell-based qHTS assay with rat liver microsomes (AID 1963578)
Method in brief: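 Rat liver microsome activation: microsomes 0.5 mg/mL, NADPH 0.5 mg/mL final; p53RE-bla cells, 16 h 37 C; LiveBLAzer readout, 2 h RT dark.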

[7] = p53 small molecule agonists, cell-based qHTS assay with human liver microsomes: qHTS cell viability counter screen (AID 1963579); also: nearly all actives have a fitted effect of over 45% in size
Method in brief: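 Luminescent CellTiter-Glo read-out, 30 min at room temperature, gauged cytotoxicity in p53RE-bla cells exposed 16 h at 37 C to DMSO-dissolved compounds with metabolic activation by human liver microsomes and NADPH, each 0.5 mg/mL final.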

[8] = p53 small molecule agonists, cell-based qHTS assay with rat liver microsomes: qHTS cell viability counter screen (AID 1963580); also: nearly all actives have a fitted effect of over 45% in size
Method in brief: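 p53RE-bla HCT-116 cells (4,000/well) rested 5 h at 37 C, then given Tox21 compounds in DMSO with rat liver microsomes (0.5 mg/mL final) plus NADPH (0.5 mg/mL final) for 16 h at 37 C. Viability read by CellTiter-Glo luminescence after 30 min at room temperature.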

[9] = p53 small molecule agonists, cell-based qHTS assay: qHTS cell viability counter screen (AID 1963581); also: nearly all actives have a fitted effect of over 45% in size
Method in brief: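 Compounds are pinned onto HCT-116 p53RE-bla cells and left 16 h at 37 C. Following the reporter FRET read, ATP is quantified by CellTiter-Glo luminescence after 30 min at room temperature.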

[10] = p53 small molecule agonists, cell-based qHTS assay (AID 1963582; active = well fitted activation curve with a large enough effect in the signal ratio in the repeat runs, not every such curve was filed as active; the % refers to the signal ratio)
Method in brief: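 Agonist activity was scored from beta-lactamase FRET fluorescence in p53RE-bla cells treated 16 h at 37 C with compounds in DMSO, substrate incubation being 2 h at room temperature.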

[11] = biological target: 5-hydroxytryptamine receptor 2A (Homo sapiens) (UniProt P28223); test: 5-hydroxytryptamine receptor 2A (HTR2A) small molecule antagonists, cell-based qHTS assay (AID 1963586); also: nearly all actives have a fitted effect of over 45% in size
Sequence of 5-hydroxytryptamine receptor 2A (Homo sapiens) (P28223 whole entry, looked up): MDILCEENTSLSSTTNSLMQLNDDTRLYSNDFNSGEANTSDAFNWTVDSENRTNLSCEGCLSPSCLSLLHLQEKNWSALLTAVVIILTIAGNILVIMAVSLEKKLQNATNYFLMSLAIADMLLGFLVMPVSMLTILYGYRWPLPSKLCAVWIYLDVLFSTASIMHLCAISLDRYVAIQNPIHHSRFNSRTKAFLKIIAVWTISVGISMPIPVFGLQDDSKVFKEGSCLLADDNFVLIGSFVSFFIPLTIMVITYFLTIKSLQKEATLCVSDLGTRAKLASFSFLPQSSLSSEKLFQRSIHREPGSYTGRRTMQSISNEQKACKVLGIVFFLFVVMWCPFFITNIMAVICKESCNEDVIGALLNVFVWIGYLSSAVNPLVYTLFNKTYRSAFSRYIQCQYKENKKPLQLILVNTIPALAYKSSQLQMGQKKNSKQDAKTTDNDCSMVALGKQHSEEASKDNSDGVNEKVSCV
Method in brief: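 Antagonist-mode intracellular calcium assay: DOI (4 nM) added after 5 min compound pre-incubation at room temperature to dye-loaded HTR2A-CHO cells. Fluorescence followed for 3 min, sampled every second.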

[12] = biological target: 5-hydroxytryptamine receptor 2A (Homo sapiens) (UniProt P28223); test: 5-hydroxytryptamine receptor 2A (HTR2A) small molecule agonists, cell-based qHTS assay (AID 1963587); also: nearly all actives have a fitted effect of over 30% in size
Method in brief: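 HTR2A-CHO cells, plated 18 h at 37 C/5% CO2, dye-loaded 1 h at 37 C; compounds in DMSO added by pin tool (agonist mode). Intracellular calcium flux read as kinetic fluorescence on FDSS over 2 min at 1 s intervals.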

[13] = biological target: Muscarinic acetylcholine receptor M1 (Homo sapiens) (UniProt P11229); test: Cholinergic receptor muscarinic 1 (CHRM1) small molecule antagonists, cell-based qHTS assay (AID 1963588); also: nearly all actives have a fitted effect of over 40% in size
Sequence of Muscarinic acetylcholine receptor M1 (Homo sapiens) (P11229 whole entry, looked up): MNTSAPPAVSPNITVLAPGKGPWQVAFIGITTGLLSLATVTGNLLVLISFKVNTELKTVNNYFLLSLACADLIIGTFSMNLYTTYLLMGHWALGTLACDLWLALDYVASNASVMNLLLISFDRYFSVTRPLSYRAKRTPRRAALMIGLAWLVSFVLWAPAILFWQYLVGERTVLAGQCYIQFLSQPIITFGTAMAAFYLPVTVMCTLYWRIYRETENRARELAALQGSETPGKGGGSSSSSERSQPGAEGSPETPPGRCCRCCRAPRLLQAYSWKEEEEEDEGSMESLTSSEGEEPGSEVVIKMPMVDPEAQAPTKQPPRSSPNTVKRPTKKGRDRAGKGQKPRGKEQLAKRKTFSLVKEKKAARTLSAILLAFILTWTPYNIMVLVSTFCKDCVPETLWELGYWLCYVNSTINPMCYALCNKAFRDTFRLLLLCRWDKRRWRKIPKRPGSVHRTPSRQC
Method in brief: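 CHRM1-CHO calcium-flux assay, antagonist mode. Cells were seeded 18 h, dye-loaded 1 h at 37 C and given compound for 5 min at RT, then acetylcholine was added at 50nM. FDSS fluorescence was read 3 min; 15 concentrations, three runs.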

[14] = biological target: Muscarinic acetylcholine receptor M1 (Homo sapiens) (UniProt P11229); test: Cholinergic receptor muscarinic 1 (CHRM1) small molecule agonists, cell-based qHTS assay (AID 1963589); also: nearly all actives have a fitted effect of over 35% in size
Method in brief: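 Stable CHRM1-CHO cells (human receptor) were incubated 18 h, dye-loaded for 1 h at 37 C and exposed to test compounds for agonist activity, with calcium-dependent fluorescence followed kinetically.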

[15] = cAMP Responsive Elements (CRE) small molecule agonists, cell-based qHTS assay (AID 1963590)
Method in brief: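 FRET-based beta-lactamase readout (LiveBLAzer B/G, 2 h RT) quantified CRE activation in HEK 293T CRE-bla cells after 3 h treatment with DMSO-dissolved compounds.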

[16] = cAMP Responsive Elements (CRE) small molecule antagonists, cell-based qHTS assay (AID 1963591; active = well fitted inhibition curve with a large enough effect in the signal ratio in the repeat runs, not every such curve was filed as active; the % refers to the signal ratio)
Method in brief: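 qHTS in CRE-bla HEK 293T cells: compound in DMSO, then 0.25 uM NKH477 (final), 3 h at 37 °C/5% CO2; beta-lactamase FRET read-out after 2 h substrate incubation.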

[17] = biological target: Beta-2 adrenergic receptor (Homo sapiens) (UniProt P07550); test: Adrenergic beta2 receptor (ADRB2) small molecule antagonists, cell-based qHTS assay (AID 1963592); also: series mostly up to about 92 µM; nearly all actives have a fitted effect of over 50% in size
Sequence of Beta-2 adrenergic receptor (Homo sapiens) (P07550 whole entry, looked up): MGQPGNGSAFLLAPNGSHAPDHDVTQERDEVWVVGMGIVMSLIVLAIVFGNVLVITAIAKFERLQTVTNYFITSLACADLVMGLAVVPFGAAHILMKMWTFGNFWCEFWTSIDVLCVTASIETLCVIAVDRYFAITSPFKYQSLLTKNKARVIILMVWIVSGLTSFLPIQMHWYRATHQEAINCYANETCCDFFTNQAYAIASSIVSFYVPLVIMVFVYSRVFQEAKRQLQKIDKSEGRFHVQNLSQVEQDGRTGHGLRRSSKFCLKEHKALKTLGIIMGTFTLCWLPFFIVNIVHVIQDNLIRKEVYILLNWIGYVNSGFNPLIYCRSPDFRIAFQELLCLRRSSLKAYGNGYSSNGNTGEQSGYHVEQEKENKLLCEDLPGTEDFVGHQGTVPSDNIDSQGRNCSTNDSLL
Method in brief: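 Cells (CHO, stable ADRB2 overexpression) incubated 18-20hr at 37C; compounds added from DMSO; agonist mix (1nM isoproterenol, 100uM IBMX, 25uM Ro-20-1724) added; 0.5hr RT; d2-cAMP and anti-cAMP-cryptate added; 1hr RT; 665/615 nm read.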

[18] = biological target: D(2) dopamine receptor (Homo sapiens) (UniProt P14416); test: Dopamine D2 receptor (DRD2) small molecule agonists, cell-based qHTS assay (AID 1963594); also: nearly all actives have a fitted effect of over 35% in size
Sequence of D(2) dopamine receptor (Homo sapiens) (P14416 whole entry, looked up): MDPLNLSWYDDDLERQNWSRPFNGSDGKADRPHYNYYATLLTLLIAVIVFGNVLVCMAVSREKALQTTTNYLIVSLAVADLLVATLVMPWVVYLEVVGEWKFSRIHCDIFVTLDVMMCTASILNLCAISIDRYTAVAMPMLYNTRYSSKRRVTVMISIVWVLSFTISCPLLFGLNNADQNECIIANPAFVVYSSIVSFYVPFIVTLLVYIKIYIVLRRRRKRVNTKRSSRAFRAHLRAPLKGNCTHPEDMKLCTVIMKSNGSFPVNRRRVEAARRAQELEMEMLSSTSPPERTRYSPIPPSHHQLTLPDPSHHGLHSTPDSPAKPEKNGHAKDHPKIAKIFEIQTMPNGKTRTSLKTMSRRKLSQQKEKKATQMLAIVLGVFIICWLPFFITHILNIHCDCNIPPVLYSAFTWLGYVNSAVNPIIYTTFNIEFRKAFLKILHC
Method in brief: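 HEK293 cells stably expressing DRD2 were cultured 24 h at 37 C, then given Ro20-1724 (0.1 mM final) and compounds for 10 min at room temperature. NKH477 (200nM) was then added for 30 min. cAMP was read by HTRF.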

[19] = biological target: D(2) dopamine receptor (Homo sapiens) (UniProt P14416); test: Dopamine D2 receptor (DRD2) small molecule antagonists, cell-based qHTS assay (AID 1963595; active = well fitted inhibition curve with a large enough effect in the signal ratio in the repeat runs, with a control signal flat; the % refers to the signal ratio)
Method in brief: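 HEK293 cells stably expressing DRD2 were preincubated with 0.1 mM Ro20-1724, then with compound for 10 min at room temperature. Cells were stimulated with 200 nM NKH477 plus 12 nM quinpirole for 30 min, and cAMP was read by HTRF.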

[20] = biological target: Beta-2 adrenergic receptor (Homo sapiens) (UniProt P07550); test: Adrenergic beta2 receptor (ADRB2) small molecule agonists, cell-based qHTS assay (AID 1963593);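 also: CHO cells stably overexpressing human ADRB2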
Method in brief: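 CHO cells stably over-expressing ADRB2 were plated overnight at 37C, then dosed with compounds plus a stimulation mix containing 100uM IBMX and 25uM Ro-20-1724 for 0.5hr at room temperature. cAMP was measured by HTRF competition, 1hr.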
% is scaled to controls: 0 for no effect and ±100 for the full control effect.

Oc1cccc2ccccc12
inactive: Potency [1] | Potency [2] | Potency [3] | Potency [4] | Potency [5] | Potency [6] | Potency [7] | Potency [8] | Potency [9] | Potency [10] | Potency [11] | Potency [12] | Potency [13] | Potency [14] | Potency [15] | Potency [16] | Potency [17] | Potency [18] | Potency [19]

C=CCCCCCCCCCCCCCCCC
inactive: activity change, negative = cytotoxicity [1] 2.1% [at 8.39 µM] | activity change [2] 0.969% [at 5.22 µM, active compounds read high] | activation [3] 0.739% [at 6.97 µM] | activation [4] -0.775% [at 5.23 µM] | activation [5] -1.7% [at 5.99 µM] | activation [6] -2.36% [at 5.99 µM] | activity change, negative = cytotoxicity [7] -5.51% [at 5.99 µM] | activity change, negative = cytotoxicity [8] -2.99% [at 5.99 µM] | activity change, negative = cytotoxicity [9] -20.9% [at 5.99 µM] | activation [10] 2.83% [at 5.99 µM] | activity, negative = inhibition [11] -3.97% [at 5.62 µM] | activation [12] -2.29% [at 7.02 µM] | activity, negative = inhibition [13] -31.3% [at 5.58 µM] | activation [14] 1.23% [at 6.97 µM] | activation [15] 0.435% [at 8.39 µM] | activity change, negative = inhibition [16] -13% [at 8.39 µM] | activation [18] 0.185% [at 8.39 µM] | activity change, negative = inhibition [19] -1.92% [at 8.38 µM]

CCOC(=O)c1ccc(N)cc1
inactive: Potency [1] | Potency [2] | Potency [3] | Potency [4] | Potency [5] | Potency [6] | Potency [7] | Potency [8] | Potency [9] | Potency [10] | Potency [15] | Potency [16] | Potency [17] | Potency [20] | Potency [18] | Potency [19]

CCCCCCCCCCCC(=O)OCC(C)OC(=O)CCCCC(=O)O (stereo unspecified)
inactive: Potency [1] | Potency [2] | Potency [3] | Potency [4] | Potency [5] | Potency [6] | Potency [7] | Potency [8] | Potency [9] | Potency [10] | Potency [11] | Potency [12] | Potency [13] | Potency [14] | Potency [15] | Potency [17] | Potency [18] | Potency [19]

OCC1(CO)COCOC1
inactive: Potency [1] | Potency [2] | Potency [3] | Potency [4] | Potency [5] | Potency [6] | Potency [7] | Potency [8] | Potency [9] | Potency [10] | Potency [11] | Potency [13] | Potency [14] | Potency [15] | Potency [16] | Potency [17] | Potency [20] | Potency [18] | Potency [19]

c1ccc(CNc2ncnc3c2ncn3C2CCCCO2)cc1 (stereo unspecified)
inactive: Potency [1] | Potency [2] | Potency [3] | Potency [4] | Potency [5] | Potency [6] | Potency [7] | Potency [8] | Potency [9] | Potency [10] | Potency [11] | Potency [12] | Potency [14] | Potency [15] | Potency [16] | Potency [17] | Potency [18] | Potency [19]

CC(C)(C)NC[C@H](O)COc1nsnc1N1CCOCC1
inactive: Potency [1] | Potency [2] | Potency [3] | Potency [4] | Potency [5] | Potency [6] | Potency [7] | Potency [8] | Potency [9] | Potency [10] | Potency [15] | Potency [16] | Potency [18]
